We go through 17 compounds from the supplement of paper PMC6124720.

The subject of this test is Pseudogymnoascus destructans 20631-21. The experiment in a line: growth activity index (DuctApe, 0 = no growth, 9 = maximal growth) (index 0-9); higher = more fungal growth (less inhibition), active = 0 or less; extreme values may be limits of the assay. To be noted: temperature: 13 °C, YPD.
[1] abbreviates: concentration level (1-4, increasing; Biolog proprietary): 1.
Where [2] appears, read: concentration level (1-4, increasing; Biolog proprietary): 2.
Setting [3] is: concentration level (1-4, increasing; Biolog proprietary): 3.
Setting [4] is: concentration level (1-4, increasing; Biolog proprietary): 4.

A number with no mark means an inactive call.
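Also: biolog Phenotype Microarray plates PM21–25, OD595 followed daily over 11 days, growth curves converted to index, mean of two independent experiments.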

As for `[Cl][Ni][Cl]` [Nickel chloride] (Biolog plate: PM21), the growth activity index under setting [1] is 5, the growth activity index under setting [2] was 4.25, the growth activity index under setting [3] was 4.5 and the growth activity index under setting [4] is 5.
For the compound `CCCCC(C#N)(Cn1cncn1)c1ccc(Cl)cc1` (stereo not drawn) [Myclobutanil] (Biolog plate: PM22), the growth activity index was 5.33 under setting [1], 0.667 under setting [2], 0 (active) under setting [3] and 0 (active) under setting [4].
In the case of `[N-]=[N+]=[N-]` [Sodium Azide] (Biolog plate: PM23), the growth activity index was 2.67 under setting [1], 1 under setting [2], 0 (active) under setting [3] and 0.333 under setting [4].
For `CCCC1COC(Cn2cncn2)(c2ccc(Cl)cc2Cl)O1` (stereo not drawn) [Propiconazole] (Biolog plate: PM24) the same measures were 4.67, 2, 1 and 0.333.
With `CNC1CC(N)C(O)C(OC2OC(CO)C(O)C3OC4(OC(C(N)CO)C(O)C(O)C4O)OC23)C1O` (stereo not drawn) [Hygromycin B] (Biolog plate: PM25), the growth activity index by setting is: under setting [1], 2.67; under setting [2], 2; under setting [3], 1; under setting [4], 0 (active).
`CN(CC[C@H](N)CC(=O)N[C@H]1C=C[C@H](n2ccc(N)nc2=O)O[C@@H]1C(=O)O)C(=N)N` [Blasticidin S] (Biolog plate: PM24): the growth activity index by setting is: under setting [1], 4.67; under setting [2], 4.33; under setting [3], 4; under setting [4], 4.
For `CCCCCCCCCCCCCCCC[n+]1ccccc1` [Cetylpyridinium chloride] (Biolog plate: PM21), the growth activity index under setting [1] is 5.25, the growth activity index under setting [2] is 0 (active), the growth activity index under setting [3] is 0 (active) and the growth activity index under setting [4] is 0 (active).
Consider `O=[As][O-].[Na+]` [Sodium Arsenite] (Biolog plate: PM23), for which the growth activity index under setting [1] was 4, the growth activity index under setting [2] is 4.67, the growth activity index under setting [3] was 4.33 and the growth activity index under setting [4] is 5.
On the same counts, the results for `[Cl][Cd][Cl]` [Cadmium Chloride] (Biolog plate: PM23) are 4.33, 2, 0.667 and 0 (active).
Turning to `[Na+].[Na+].[O]=[Cr](=[O])([O-])[O][Cr](=[O])(=[O])[O-]` [Sodium Dichromate] (Biolog plate: PM21), the growth activity index is 4.25 under setting [1], 5 under setting [2], 5 under setting [3] and 4.25 under setting [4].
With `O=[Se]([O-])[O-].[Na+].[Na+]` [Sodium Selenite] (Biolog plate: PM21), the growth activity index was 6 under setting [1], 5.25 under setting [2], 6 under setting [3] and 4.75 under setting [4].
Turning to `[N-]=[N+]=CC(=O)OC[C@H](N)C(=O)O` [Azaserine] (Biolog plate: PM22), the growth activity index was 5 under setting [1], 4.33 under setting [2], 4.67 under setting [3] and 4.67 under setting [4].
`N.N.[Cl][Pt][Cl]` [Cisplatin] (Biolog plate: PM24): the growth activity index reads like this: under setting [1], 5; under setting [2], 4.67; under setting [3], 4; under setting [4], 4.
With `[Cl][Cr]([Cl])[Cl]` [Chromium (III) chloride] (Biolog plate: PM23), the growth activity index by setting is: under setting [1], 5.33; under setting [2], 4; under setting [3], 2; under setting [4], 3.33.
On to `N#CO` [Sodium Cyanate] (Biolog plate: PM23), for which the growth activity index reads like this: under setting [1], 5; under setting [2], 4.67; under setting [3], 4.33; under setting [4], 4.67.
`Nc1ccncc1` [4-Aminopyridine] (Biolog plate: PM25): the growth activity index runs as follows: under setting [1], 4.67; under setting [2], 4; under setting [3], 4.33; under setting [4], 1.33.
As to `[K+].[K+].[O]=[Cr](=[O])([O-])[O-]` [Potassium Chromate] (Biolog plate: PM24), the growth activity index under setting [1] is 3.33, the growth activity index under setting [2] was 4, the growth activity index under setting [3] is 4 and the growth activity index under setting [4] is 4.33.
